Assay outcomes deposited in PubChem by The Scripps Research Institute Molecular Screening Center.
An excerpt weighted towards active compounds, which were near 2.2% of everything screened.
M4 ag = human M4 muscarinic receptor agonists, primary screen, CHO-K1 cells, Fluo-8 calcium fluorescence; CHO-K1 hM4/Gqi5; vehicle 0%, full acetylcholine response 100%; activation, % at 3 µM; 360,000 compounds, 0.14% hits; AID 624127, 2012;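 active means activation above the run mean over all test wells plus 3 SD, cut at about 32% in these data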;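 further: peak over basal fluorescence ratio per well then scaled between controls; 0% = DMSO wells and 100% = acetylcholine at EC100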
Target sequence (P08173 whole entry, looked up): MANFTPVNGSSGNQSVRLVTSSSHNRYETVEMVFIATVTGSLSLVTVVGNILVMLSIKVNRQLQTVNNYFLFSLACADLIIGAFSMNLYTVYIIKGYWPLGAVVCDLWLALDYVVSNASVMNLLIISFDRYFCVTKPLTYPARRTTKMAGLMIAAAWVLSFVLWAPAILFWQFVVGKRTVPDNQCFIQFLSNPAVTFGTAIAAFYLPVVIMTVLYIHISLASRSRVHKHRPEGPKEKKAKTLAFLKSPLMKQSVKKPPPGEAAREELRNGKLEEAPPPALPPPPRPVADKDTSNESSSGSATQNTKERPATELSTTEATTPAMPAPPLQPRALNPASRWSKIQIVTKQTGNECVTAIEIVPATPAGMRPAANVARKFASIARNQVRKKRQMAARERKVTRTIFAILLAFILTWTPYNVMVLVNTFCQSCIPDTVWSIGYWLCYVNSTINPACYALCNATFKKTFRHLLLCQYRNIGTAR
M4 PAM = human M4 muscarinic receptor positive allosteric modulators, primary screen, CHO-K1 cells, Fluo-8 calcium fluorescence | Muscarinic acetylcholine receptor M4 (Homo sapiens), P08173 | CHO-K1 hM4/Gqi5, ACh EC20; 0% = ACh EC20, 100% = maximal ACh | activation, % at 3 µM | 360,000 compounds, 0.4% hits | AID 624126, 2012;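 active means activation above its plate's cutoff, the mean activation of sample wells plus 3 SD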
CHRM1 antagonist = human M1 muscarinic receptor antagonists, primary screen, CHO-K1 cells, Fluo-8 calcium fluorescence, 1536-well; Muscarinic acetylcholine receptor M1 (Homo sapiens), P11229; CHO-K1 hM1, ACh EC80 antagonist; inhibition, % at 3 µM; 360,000 compounds, 1.3% hits;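 active means percent inhibition above its own plate's cutoff, namely the mean of that plate's compound wells plus 3 SD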;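 further: peak over basal fluorescence ratio during 140 s after agonist addition; 0% = ACh EC80 plus DMSO and 100% = DMSO alone without agonist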
M4 antag = human M4 muscarinic receptor antagonists, primary screen, CHO cells, Fluo-8 calcium fluorescence; 360,000 compounds, 0.73% hits; Muscarinic acetylcholine receptor M4 (Homo sapiens), P08173; CHO-hM4 cells, ACh EC80; inhibition, % at 3 µM;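 active means inhibition above its plate's cutoff, the mean inhibition of sample wells plus 3 SD, cut at about 27% in these data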;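 further: 0% = acetylcholine EC80 with DMSO and 100% = DMSO without agonist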
M1 ag = human M1 muscarinic receptor agonists, primary screen, Fluo-8 calcium fluorescence, CHO-K1 cells, HTS; 360,000 compounds, 0.33% hits; Muscarinic acetylcholine receptor M1 (Homo sapiens), P11229; CHO-K1 hM1, agonist mode; 0% DMSO, 100% acetylcholine EC100; activation, % at 3 µM; AID 588814, 2011;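 active means activation above the run's mean compound activation plus 3 SD, cut at about 16% in these data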;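 further: peak over basal fluorescence ratio within a 140 s kinetic read after compound addition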
M1 PAM = human M1 muscarinic receptor positive allosteric modulators, primary screen, CHO-K1 cells, Fluo-8 calcium fluorescence, 1536-well. Muscarinic acetylcholine receptor M1 (Homo sapiens), P11229. CHO-K1 hM1, ACh EC20; 0% = ACh EC20, 100% = maximal ACh. activation, % at 3 µM. 360,000 compounds, 0.088% hits; in the data active means activation above about 19%, passing the limit was not always enough
Numbers without * were called inactive.

SMILES | M4 ag | M4 PAM | CHRM1 antagonist | M4 antag | M1 ag | M1 PAM
C=CCc1ccccc1OCC(O)CN1CCN(C(=O)OCC)CC1 (configuration not stated) | 4 | -2 | 28 | 9 | 43* | -21
NCC(c1ccc(Cl)cc1Cl)c1c[nH]c2ccccc12 (configuration not stated) | 35* | -11 | 9 | 17 | 3 | 0
Cc1cccc(N=Nc2ccc(O)c3ncccc23)c1 | 17 | -7 | 30 | 16 | 2 | -4
COc1ccccc1C(CNC(=O)C(C)(C)Oc1ccc(Cl)cc1)N1CCCC1 (configuration not stated) | 1 | -16 | 89* | 10 | -8 | -27
CCOC(=O)C1CCCN(C(=O)Nc2cccc(Cl)c2)C1 (configuration not stated) | 2 | 11 | 20 | 0 | 55* | -24
CC[C@H](C)C1OC(=O)[C@@H](C)[C@@H](CC)NC(=O)[C@H](C)N(C)C(=O)C(C)(C)C(=O)C(C)NC(=O)[C@H](Cc2ccc(OC)cc2)N(C)C(=O)[C@H](C(C)C)N(C)C(=O)CNC(=O)[C@H](CC(C)C)N(C)C(=O)CNC1=O (some centres not stated) | 0 | 23* | -37 | -17 | -5 | 8
COc1cccc(OC)c1C(=O)Nc1ccc(N2CCN(S(C)(=O)=O)CC2)cc1 | 0 | 8 | -8 | -4 | -3 | 8
O=C1C=CC(=O)N1c1cccc(-c2ccccc2)c1 | 16 | -49 | 24 | 42* | -1 | -13
COc1ccc2c(c1)C[C@]1(C)c3ccccc3C(=O)N(Cc3ccccc3)[C@H]21 | 1 | -4 | 5 | -7 | -9 | -10
O=C(NNc1ncnc2sccc12)c1ccc(Cl)cc1 | 8 | -5 | -5 | 17 | 3 | -1
Cc1cc(NS(=O)(=O)c2ccccc2)n(-c2ccccc2)n1 | 0 | 5 | -1 | -5 | -2 | 1
CCOC(=O)N1CCN(c2c(NCCN(C)Cc3ccccc3)c(=O)c2=O)CC1 | 1 | 3 | -10 | -10 | -10 | 6
CCCCc1n[nH]c(=S)n1Cc1ccccc1 | 0 | -5 | 5 | 2 | -6 | -1
O=S(=O)(c1ccc(Cl)cc1)c1snnc1-c1ccccc1 | -3 | -6 | 37* | 22 | -6 | -22
Cc1cccc(N=Nc2c(N)n[nH]c2-c2ccc(Cl)cc2)c1 | 1 | 12 | -10 | -8 | -3 | 14
O=C(Nc1ccn(CCCN2CCN(Cc3cccc4ccccc34)CC2)c(=O)n1)OCc1ccccc1 | 11 | -10 | 30* | -9 | -3 | -24
O=[N+]([O-])c1ccccc1S(=O)(=O)Nc1ccc(-c2ccc(N3CCCC3)nn2)cc1 | 0 | 1 | -5 | -5 | -7 | 5
O=C(Cc1ccc(F)cc1)Nc1nc(-c2ccc(F)cc2)cs1 | 21 | -18 | 35* | -7 | -9 | -30
CCCCOc1ccc(C(=O)NCC(=O)N2CCN(C/C=C/c3ccccc3)CC2)cc1 | 13 | -11 | 44* | 13 | 12 | -22
Cc1noc(C)c1C(=O)OCC(=O)Nc1ccc(C(N)=O)cc1 | 0 | 4 | -7 | -5 | -3 | 1
CN(C)N(Cc1ccccc1)C(=O)C(O)(c1ccccc1)c1ccccc1 | 10 | -12 | 5 | -5 | -8 | -7
CC1CCCCC12NC(=O)N(CC(=O)Nc1ccccc1F)C2=O (configuration not stated) | 1 | 22* | -8 | 1 | 4 | 13
CCCN1CCc2c(sc(NC(=S)NC(=O)c3ccccc3)c2C#N)C1 | 31 | -11 | 19 | 21 | 37* | -7
CN(CC(=O)N1CCN(C2CCCCC2)CC1)S(=O)(=O)c1cccc2nsnc12 | 2 | 1 | 7 | 29* | -7 | -2
O=C(Nc1ccc(Br)cc1)C1CC(O)CN1C(=O)Oc1ccccc1 (configuration not stated) | 2 | -5 | -10 | -2 | 3 | 15
SMILES | M4 ag | M4 PAM | CHRM1 antagonist | M4 antag | M1 ag | M1 PAM
CCCCNC(=O)COC(=O)c1cc(C)nc2ccccc12 | 2 | -2 | 4 | 7 | -2 | 0
Cc1cc(Nc2ccccc2)nc(NCc2ccccc2)n1 | 13 | -11 | 13 | 22 | -2 | -13
CCCS(=O)(=O)n1nc(-c2ccc(OC)cc2)cc1N | 1 | -14 | 2 | 31* | -3 | 0
CCCCn1nc(NC(=O)CC(C)C)c2cc3cc(OC)ccc3nc21 | 1 | -3 | -1 | -9 | -2 | -2
Cc1cc(C)n2nc(SCCC(=O)NCc3ccccc3)nc2n1 | 1 | 5 | -6 | -6 | -2 | 6
O=C(NCCCN1CCOCC1)C(=O)NCC1OCCN1S(=O)(=O)c1ccc(F)cc1 (configuration not stated) | 1 | -1 | -6 | 4 | -3 | 8
COC(=O)C(CC(=O)c1ccc(Cl)cc1)c1ccc(C)cc1 (configuration not stated) | -2 | 8 | 5 | -6 | -5 | 33*
CC(C)N1CCN(c2ccncc2S(=O)(=O)N2CCOCC2)CC1 | 0 | -4 | 48* | 3 | -6 | -20
O=C1NC(CCc2ccccc2)C(=O)N1CCOc1cccc(Br)c1 (configuration not stated) | 6 | 0 | 2 | -18 | -6 | 2
CC(=O)Nc1ccc(NC(=O)Cn2cnc3c(nnn3Cc3ccc(F)cc3)c2=O)cc1 | 1 | 1 | -2 | -4 | 16* | 1
CN(C)CCCN(C(=O)c1cc(-c2cccs2)nc2ccccc12)c1nc2c(F)cccc2s1 | 8 | -13 | 1 | 27* | -5 | -4
CN=C1NC(C)(C)C2CCC(C)(CC2)S1 | 1 | -5 | 39* | -1 | -9 | -29
Cn1nc(C(=O)Nc2cccc(C(=O)NC3CC3)c2)c2ccccc2c1=O | 3 | -1 | -7 | -3 | -1 | 6
